Shiga inhibitor: inhibitors of Shiga toxin in Vero cells; Vero cells, Shiga toxin protein synthesis inhibition reporter; inhibition, % at 38.7 µM; 290,000 tested, 9.2% active; AID 2315; in the data active means inhibition mostly above about 28%, no sharp cut-off; inactive means mostly below about 43%; further: 0% is about no effect
Pf growth 96h: P. falciparum growth inhibition at 96 hours | P. falciparum luciferase reporter growth, 96 h | Potency, µM (titrated, usually from 28.7 µM), inactives show at the highest dose activity change, negative = inhibition, usual class: inhibitors | 320,000 tested, 6.9% active; further: potency means the concentration at half of the fitted maximal effect; on the % scale 0 is the no-effect control and ±100 the full control effect
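Erythrocytes infected with luciferase-expressing P. falciparum were dispensed at 2% hematocrit and 0.05% parasitemia (final), then incubated with compounds 96 hours at 37 C in 5% CO2. Luminescence after detection reagent addition reported growth.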
HCMV inh: inhibitors of human cytomegalovirus. HFF cells, HCMV-luciferase reporter, 72 h; active compounds read low. AID 1259415. activity change, negative = inhibition, % at 57.5 µM. 410,000 tested, 4.5% active; in the data active means activity change below about -60%; inconclusive means no clear call, values can overlap the other calls; inactive means above about -39%; further: on the % scale 0 is the no-effect control and ±100 the full control effect
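Steps: HFFs plated, 16 h 37C; compounds added; HCMV-luciferase added to MOI 1 PFU/cell; 72 h 37C; OneGlo reagent, 5 min room temperature; luminescence read, normalized to controls.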
Pf growth 48h: P. falciparum growth inhibition at 48 hours (one generation) | P. falciparum luciferase growth in erythrocytes, 48 h | Potency, µM (highest dose often 28.7 µM), without a hit: top-dose activity change, negative = inhibition, hits mostly inhibitors | 310,000 tested, 5.9% active; further: potency means the concentration at half of the fitted maximal effect; on the % scale 0 is the no-effect control and ±100 the full control effect
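Luciferase-expressing parasites in RBCs, 2% Hct / 0.1% parasitemia final; RPMI 1640 + 0.5% Albumax; 37 C, 5% CO2, one generation; luminescence read-out, lower signal = inhibition.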
CHX counter: counter-screen hit for Shiga toxin inhibitors, cycloheximide; cell reporter, cycloheximide protein synthesis inhibition counterscreen; 300,000 tested, 12% active; max response, %; in the data active means max response mostly above about 13%, no sharp cut-off; inactive means mostly below about 14%; further: read at 38.3 µM for the half of the compounds with a filed dose; 0% is about no effect
* = called active by the depositor; ? = inconclusive; . = no result shown; + = active, no number; [ ] = remark or other dose. Sampled rows, rich in hits. Any-hit rate of the full collection: about 20%. Unless noted, the call rests on the fitted dose curve; in most records, active means well fitted inhibition curve with a large enough effect; inconclusive means small, poorly fitted or top-dose-only effect, or another doubt; inactive means no such curve, though single readings can be large or run the other way.

SMILES | Shiga inhibitor | Pf growth 96h | HCMV inh | Pf growth 48h | CHX counter
CCNC(=O)C1CCN(S(=O)(=O)c2ccc3c(c2)CCCN3C(C)=O)CC1 | . | . | -8.9 | . | .
CC1CCCCC1NC(=O)/C(C#N)=C/c1ccccc1F (stereo not given) | 11.4 | 11.7µM* | ? | ? | 9.5
COc1cc2c(cc1NC(=O)CSc1nc3ccc(C)cc3[nH]1)oc1ccccc12 | -13.5 | -9.9% | . | 0.0% | -5.0
O=C(COC(=O)c1cc(S(=O)(=O)N2CCCCC2)ccc1N1CCOCC1)c1ccc(Cl)cc1 | . | 13.1µM* | 9.0 | 11.7µM* | .
O=C(NNC(=O)c1cccnc1SCc1cccc([N+](=O)[O-])c1)c1cccnc1 | -13.7 | 37.6% | -5.8 | 16.1% | 6.1
CCOC(=O)C1(CCCc2ccccc2)CCN(C(=O)C2CCCO2)CC1 (stereo not given) | -20.1 | 33.5% | -13.0 | ? | 11.5
Cc1nc2cc(NC(=O)c3ccc(Cl)cc3)ccc2n1C | . | ? | -28.8 | 164.3% | 26.4*
O=C(N/N=C/c1ccccn1)c1cccs1 | 75.5* | ? | -19.0 | ? | 37.8*
COCc1cccc(-c2csc(C(NC(C)=O)c3ccccc3)n2)c1 (stereo not given) | . | . | 39.5 | . | .
O=C(NNC(=O)c1cccnc1SCc1cccc([N+](=O)[O-])c1)c1ccc(F)cc1 | -11.0 | 183.7% | -91.6* | 8.9% | -1.1
Cc1cc2nc(C)n(CCCNC(=O)Nc3ccc(F)cc3)c2cc1C | -18.7 | . | -39.5 | 11.7µM* | -4.0
Cc1n[nH]c2ccc(Br)cc2c1=O | . | . | -21.9 | . | .
c1ccc(C2CNCCc3ccccc32)cc1 (stereo not given) | -12.6 | 1.65µM* | -13.7 | -1.8%[0.00184 µM] | -6.8
C=CCN=c1scc(-c2ccccc2)n1/N=C/c1ccccn1 | + | ? | -99.3* | -23.8% | 19.6*
COc1ccc(C(=O)OCC(=O)NCCN2C(=O)CSC2=O)cc1[N+](=O)[O-] | . | . | 4.6 | . | .
Nc1ccc2nc(CCCO)[nH]c2c1 | -1.5 | 28.4% | -26.0 | ? | -1.0
COc1ccc(C(C)=O)cc1CS(=O)(=O)CC(=O)NCCc1c[nH]c2ccccc12 | . | 10.4µM* | -0.1 | 5.22µM* | .
O=C(COC(=O)c1cc([N+](=O)[O-])ccc1N1CCOCC1)Nc1ccc(Cl)cn1 | -12.0 | ? | -102.0* | -13.4% | -4.2
COC(=O)N(C)C[C@H]1OCc2cn(nn2)CCCC(=O)N([C@H](C)CO)C[C@@H]1C | . | . | 20.8 | . | .
CCOC(=O)c1nnn(-c2nonc2N)c1-c1ccccc1Cl | -24.2 | 61.5% | 51.7 | ? | -0.2
O=C(O)CCC(=O)N1CCN(c2ncccn2)CC1 | -10.5 | ? | -7.1 | 9.0% | -1.4
COc1ccccc1-c1nnc2sc(COc3ccccc3)nn12 | -9.2 | -15.1% | 20.1 | ? | 1.5
CC(=O)Nc1ccc(/C=C2\CCc3ccccc3C2=O)cc1 | -3.9 | 19.1% | 38.0 | 76.4% | 22.8
CN1CCN(C(=O)c2cc(Cl)cc(Cl)c2NC(=O)c2ccco2)CC1 | -11.2 | 32.5% | -32.5 | 12.3% | -4.4
CC1CCCCN1C(=O)CSc1nnc(-c2ccccc2F)o1 (stereo not given) | 94.2* | 2.7% | 28.3 | 130.9% | 35.0*
SMILES | Shiga inhibitor | Pf growth 96h | HCMV inh | Pf growth 48h | CHX counter
CCN(CC(=O)Nc1cc(C)nn1-c1nc(C)cc(C)n1)Cc1ccccc1 | -17.1 | 4.15µM* | ? | . | -4.3
CN1CCN(CCCNC(=O)c2ccc(/C=C3\Oc4ccccc4N(Cc4ccccc4F)C3=O)cc2)CC1 | -3.5 | 4.3% | -30.0 | ? | -7.1
CCCCOC(=O)Nc1nc(CC(=O)OCC)cs1 | 30.4 | . | 25.2 | 13.2% | 14.7*
O=C(CCc1ccc(CCC(=O)c2cccs2)s1)c1cccs1 | 52.7* | 9.2% | 69.4 | 46.3% | 22.1*
CCC(C)NC(=O)CSc1ccc(S(=O)(=O)N2CCN(Cc3ccccc3)CC2)cn1 (stereo not given) | . | 9.28µM* | ? | ? | .
CC(c1ccc2c(c1)OCO2)n1c(=S)[nH]c2ccccc2c1=O (stereo not given) | . | ? | 0.0 | ? | .
CCOC(=O)N1CCC(N2CCCC(C(=O)c3cccc(OC(C)C)c3)C2)CC1 (stereo not given) | -8.1 | ? | 9.0 | ? | -1.3
CCC(=O)c1ccc(N2CCC(C)CC2)c(F)c1 | 36.1* | 9.3% | -6.9 | 10.5% | 30.4*
COCCC(=O)N1CCCC(CCC(=O)NCc2ccc(F)c(F)c2)C1 (stereo not given) | 79.4* | -15.0% | 215.5 | -3.3% | 16.9*
Cc1cccc(C(=O)Nc2ccc(C(=O)/C=C/c3cccnc3)cc2)c1 | -3.5 | 3.6% | 18.2 | -13.5% | 23.7*
CC(C)(C)OC(=O)NCc1ccc(CNC(=O)c2nc[nH]c2C(=O)NCc2ccccc2)cc1 | . | 2.94µM* | 0.4 | 10.4µM* | .
COC(=O)C(C)Nc1cccc(Br)c1 (stereo not given) | -3.8 | 18.5% | -27.4 | 10.2% | 8.3
